The results in this text go back to PubChem BioAssay (NCATS).

Each structure is given as a SMILES string. Records with an inconclusive call do not appear. Active and inactive are the calls of the source. Unless noted, calls come from the whole dose curve.

Assay [1] concerns the target Peroxisome proliferator-activated receptor delta (Homo sapiens) (UniProt Q03181). The assay can be described thus: qHTS assay for small molecule agonists of peroxisome proliferator-activated receptor delta signaling (AID 588534).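 Note: 0% = DMSO basal wells and 100% = positive control agonist at 10 µM.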 The gist of the method:
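Titration series tested in agonist mode on beta-lactamase reporter cells; 18 hrs at 37 C after a 5 hr pre-incubation. Readout: CCF4 fluorescence, 2 hrs RT. Hill equation gives EC50 and maximal response.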

A short description of assay [2]: qHTS assay for small molecule antagonists of peroxisome proliferator-activated receptor delta signaling (AID 588535; active = well fitted inhibition curve with a large enough effect in the signal ratio, with a control signal flat, not every such curve was filed as active; the % refers to the signal ratio;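 for max response: cells co-treated with a PPAR-delta agonist as stimulator during compound exposure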). The conditions noted are these: HEK293T PPARd-UAS-bla, beta-lactamase FRET ratio, 18 h; 460 nm channel. The gist of the method:
(§1)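 Beta-lactamase reporter read-out (405 nm excitation, 460/530 nm emission) after CCF4 loading for 2 hrs at RT. HEK293T PPAR-delta-UAS-bla cells, 2% charcoal/dextran FBS, compounds for 18 hrs at 37 C. Hill fit gave IC50 and efficacy.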

The target of assay [3] is Peroxisome proliferator-activated receptor delta (Homo sapiens) (UniProt Q03181). The description is as above. In a few lines:
as §1

The target of assay [4] is Vitamin D3 receptor (Homo sapiens) (UniProt P11473). Kind of assay: qHTS assay for small molecule antagonists of vitamin D receptor signaling (AID 588541).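 Note: receptor activated by calcitriol during compound treatment; series mostly up to about 77 µM; % is set by controls: 0 for no effect and ±100 for the full control effect.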 The gist of the method:
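VDR-UAS-bla HEK293T cells in 2% charcoal-stripped FBS were stimulated with 1-alpha,25-dihydroxyvitamin D3 (3 nM final) plus compound for 16 h at 37 C. The beta-lactamase CCF4 readout was normalized to 50 nM agonist and DMSO, and Hill fits gave IC50.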
In general terms: qHTS replaces the single test concentration by a dilution series.

For assay [5] the target is unchanged. Kind of assay: qHTS assay for small molecule agonists of vitamin D receptor signaling (AID 588543).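 Note: 0% = DMSO basal and 100% = reference agonist control.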 The gist of the method: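 qHTS in agonist mode: compound titrations stimulate a VDR-driven β-lactamase reporter in HEK293T cells over 16 h at 37 °C. Response normalized to 50 nM 1α,25-dihydroxyvitamin D3 = 100%, DMSO = 0%; Hill fitting gives EC50 and maximal response.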

The nature of assay [6]: qHTS assay for small molecule agonists of retinoid X receptor alpha signaling (AID 588544).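 For activation: 0% = DMSO basal wells and 100% = reference agonist.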 The conditions noted are these: HEK293T RXRa-UAS-bla, beta-lactamase reporter, 18 h; 530 nm emission.
Assay [7] addresses Retinoic acid receptor RXR-alpha (Homo sapiens) (UniProt P19793). Described as above.
In assay [8] the target is Thyroid hormone receptor beta (Homo sapiens) (UniProt P10828). Kind of assay: qHTS assay for small molecule agonists of thyroid hormone receptor beta signaling (AID 588545).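 Note: 0% = DMSO only and 100% = 10 nM T3.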 The gist of the method: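 Stimulation of a TR-driven beta-lactamase reporter was quantified in GripTite HEK 293 cells. Compound series ran for 18 hrs; curves were normalized to T3 and DMSO controls and fitted to yield EC50.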

Assay [9] can be described thus: qHTS assay for small molecule antagonists of retinoid X receptor alpha signaling (AID 588546; active = well fitted inhibition curve with a large enough effect in the signal ratio, with a control signal flat, not every such curve was filed as active; the % refers to the signal ratio;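 note: cells stimulated with 9-cis-retinoic acid as agonist; % is set by controls: 0 for no effect and ±100 for the full control effect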). The conditions noted are these: HEK293T RXRa-UAS-bla, beta-lactamase ratio, antagonist mode; measured here: W530 green channel, cytotoxicity proxy. In a few lines: (§2)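 Beta-lactamase reporter inhibition, read as CCF4 fluorescence ratio (ex 405, em 460/530 nm) after 2 h at RT. HEK293T UAS-bla cells, 2500/well, were stimulated with 9-cis-RA at 500 or 100 nM final alongside test compound for 18 h at 37 C.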

Assay [10] addresses Retinoic acid receptor RXR-alpha (Homo sapiens) (UniProt P19793). The assay is described as above. The conditions noted are these: HEK293T RXRa-UAS-bla, beta-lactamase ratio, antagonist mode. The gist of the method:
as §2

The target of assay [11] is Thyroid hormone receptor beta (Homo sapiens) (UniProt P10828). Kind of assay: qHTS assay for small molecule antagonists of thyroid hormone receptor beta signaling (AID 588547; active = well fitted inhibition curve with a large enough effect in the signal ratio, with a control signal flat, not every such curve was filed as active; the % refers to the signal ratio;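 note: cells stimulated with 0.4 nM T3 agonist during compound exposure; series mostly up to about 77 µM; % is set by controls: 0 for no effect and ±100 for the full control effect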). The conditions noted are these: TR-UAS-bla HEK293, beta-lactamase ratio, antagonist mode, 18 h. In a few lines: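 TR-UAS-bla GripTite HEK293 cells in 2% charcoal/dextran FBS medium; compounds 0.59 nM to 92 uM with T3 at 0.4nM final, 18 h at 37 C. Beta-lactamase read by CCF4 fluorescence (460/530 nm); Hill fits gave IC50 and efficacy.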

Assay [12] in a line: qHTS assay for small molecule activators of the p53 signaling pathway (AID 651743; active = well fitted activation curve with a large enough effect in the signal ratio, not every such curve was filed as active; the % refers to the signal ratio; note: series mostly up to about 92 µM; % of control where 0% means no effect). The conditions noted are these: HCT-116 p53RE-bla, beta-lactamase FRET ratio, 16 h; activation: stronger effect = higher value. In a few lines: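 Reporter: beta-lactamase driven by p53 response elements, stably integrated in HCT-116 cells. Cells seeded at 4,000/well, 5 h preincubation, compound (DMSO) 16 h at 37 C; B/G FRET substrate 2 h RT; fluorescence intensity read.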

Assay [13] can be described thus: qHTS assay for small molecule activators of the nuclear factor-kappa B (NF-kB) signaling pathway (AID 651749; active = well fitted activation curve with a large enough effect in the signal ratio; the % refers to the signal ratio; note: series mostly up to about 77 µM; % of control where 0% means no effect). The conditions noted are these: NF-kB-bla ME-180 cells, beta-lactamase FRET ratio, 16 h; activation: stronger effect = higher value. The gist of the method:
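NF-kB-bla ME-180 cells, 2,000/well; 23 nL compound or DMSO pinned; 16 hr, 37C/5% CO2; beta-lactamase FRET read-out.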

Assay [14] is described as follows: qHTS assay for environmental chemicals that activate the Aryl hydrocarbon Receptor (AhR) signaling pathway (AID 651777; active = well fitted curve in the direction sought with a large enough effect; an effect the other way counts as inactive or inconclusive; note: % of control where 0% means no effect; nearly all actives have a fitted effect of over 15% in size). As to conditions: 1A2-DRE human hepatoma cells, luciferase, 24 h; activation: stronger effect = higher value. The gist of the method: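 1A2-DRE human hepatoma reporter line; 1,200 cells/well; cmpd or DMSO 24 h, 37 C/5% CO2; One-Glo 30 min RT; luciferase lum.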

The target of assay [15] is Peroxisome proliferator-activated receptor alpha (Homo sapiens) (UniProt Q07869). Kind of assay: qHTS assay for small molecule agonists of the peroxisome proliferator-activated receptor alpha (PPARalpha) signaling pathway (AID 651778; active = well fitted curve in the direction sought with a large enough effect; an effect the other way counts as inactive or inconclusive; note: % of control where 0% means no effect). The conditions noted are these: PathHunter PPARalpha complementation, chemiluminescence, 6 h; max response: stronger effect = higher value. The gist of the method:
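Enzyme-fragment complementation assay in which ligand-bound PPARalpha translocates and forms an active enzyme that generates chemiluminescence. Cells were plated overnight, exposed to compound for 6 hr at 37 C, and then given detection reagent for 60 min at room temperature.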

Assay [16] is described as follows: qHTS assay for small molecule agonists of the antioxidant response element (ARE) signaling pathway measured by Nrf2-dependant transcriptional activity (AID 720636; active = well fitted curve in the direction sought with a large enough effect in the repeat runs; an effect the other way counts as inactive or inconclusive;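 note: HepG2 cells with an ARE-driven luciferase reporter; % of control where 0% means no effect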). The gist of the method:
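Cells: ARE-luc HepG2 with Nrf2-responsive luciferase. Medium contained 1% dialyzed FBS. Compound exposure lasted 16 hr at 37 C and 5% CO2, followed by ONE-Glo luciferase detection.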

Assay [17] in a line: qHTS assay for small molecule agonists of the antioxidant response element (ARE) signaling pathway measured by Nrf2-dependant transcriptional activity - cell viability counter screen (AID 720653; active = well fitted curve in the direction sought with a large enough effect in the repeat runs; an effect the other way counts as inactive or inconclusive; note: % is set by controls: 0 for no effect and ±100 for the full control effect). The conditions noted are these: ARE-bla HepG2 viability, CellTiter-Glo ATP luminescence, 16 h; max response: stronger effect = lower value. The gist of the method: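 ARE-bla HepG2 cells treated with compounds for 16 h at 37C; this counter screen measures viability as intracellular ATP by CellTiter-Glo luminescence after 30 min at room temperature.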

A short description of assay [18]: qHTS assay for cell viability of HEK293 cells (AID 743288; active = well fitted curve in the direction sought with a large enough effect; an effect the other way counts as inactive or inconclusive; note: % is set by controls: 0 for no effect and ±100 for the full control effect; nearly all actives have a fitted effect of over 50% in size). As to conditions: ATP luminescence (CellTiter-Glo), 18 h; max response: stronger effect = lower value. In a few lines: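 Quantitative high-throughput screen: compounds were pinned onto parental HEK293 cells (2,000 per well) after a minimum 5 h settling at 37 C, incubated 18 h at 37 C, and intracellular ATP measured by luciferase luminescence.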

The nature of assay [19]: qHTS assay for cell viability of the p53RE-bla HCT-116 cell line (AID 743292; active = well fitted curve in the direction sought with a large enough effect; an effect the other way counts as inactive or inconclusive; note: % is set by controls: 0 for no effect and ±100 for the full control effect; nearly all actives have a fitted effect of over 55% in size). The gist of the method:
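HCT-116 p53RE-bla cells seeded 4,000/well; 5 h at 37 C; compound (DMSO) added; 16 h at 37 C; CellTiter-Glo added, 30 min RT; luminescence read.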

Assay [20] can be described thus: qHTS assay for small molecule activators of the human pregnane X receptor (PXR) signaling pathway (AID 720659; call rule not given here; note: 0% is about no effect).
Assay [21] has as its target Peroxisome proliferator-activated receptor gamma (Homo sapiens) (UniProt P37231). Kind of assay: qHTS assay for small molecule agonists of peroxisome proliferator-activated receptor gamma signaling (AID 588536; active = well fitted curve in the direction sought with a large enough effect in the signal ratio, with a control signal flat, not every such curve was filed as active; the % refers to the signal ratio;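 note: 0% = DMSO basal wells and 100% = rosiglitazone at 2 µM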). In a few lines:
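This is an agonist-mode beta-lactamase reporter assay in HEK293 PPAR-gamma-UAS-bla cells with 1% charcoal/dextran FBS. Compound titrations ran 16 h at 37 C before CCF4 detection. EC50 and efficacy are Hill fits scaled to 2 uM rosiglitazone (100%) and DMSO basal.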

The target is the same in assay [22]. The assay can be described thus: qHTS assay for small molecule antagonists of peroxisome proliferator-activated receptor gamma signaling (AID 588537; active = well fitted inhibition curve with a large enough effect in the signal ratio, with a control signal flat, not every such curve was filed as active; the % refers to the signal ratio;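 note: reporter cells co-stimulated with 50 nM rosiglitazone agonist during compound treatment; % of control where 0% means no effect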). The gist of the method: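 Read-out: CCF4 fluorescence (ex 405, em 460/530 nm) after 2 h at RT. Cells were HEK293 carrying a UAS-bla reporter and treated 16 h at 37 C with compound plus rosiglitazone (50 nM final). Normalized to rosiglitazone and DMSO.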

Assay [23] is described as follows: qHTS assay for small molecule agonists of the antioxidant response element (ARE) signaling pathway (AID 651741; active = well fitted activation curve with a large enough effect in the signal ratio; the % refers to the signal ratio; note: potency is the fitted concentration of half-maximal effect). The gist of the method: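 HepG2 ARE-bla reporter cells, 2,000/well; 5 h settle at 37 C/5% CO2; compound pin transfer (23 nL, DMSO); 16 h at 37 C; LiveBLAzer B/G FRET substrate, 2 h RT; fluorescence intensity read.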
Assay [24] concerns the target Voltage-gated inwardly rectifying potassium channel KCNH2 (Homo sapiens) (UniProt Q12809). Kind of assay: qHTS Assay for Small Molecule Inhibitors of the Human hERG Channel Activity (AID 588834; active = well fitted curve in the direction sought with a large enough effect; an effect the other way counts as inactive or inconclusive;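 note: U2OS cells transduced with hERG by BacMam; top concentration of the series differs between compounds; % is set by controls: 0 for no effect and ±100 for the full control effect; lower thallium flux fluorescence means stronger hERG block; nearly all actives have a fitted effect of over 50% in size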). In a few lines:
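Cells were infected with hERG-BacMam virus for 4 hrs at room temperature, grown overnight, then seeded at 2000/well. After dye loading and roughly 10 min compound treatment, thallium influx was triggered and fluorescence recorded.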

In assay [25] the target is Luciferin 4-monooxygenase (Photinus pyralis) (UniProt P08659). Kind of assay: Biochemical firefly luciferase enzyme assay for NPC (AID 624030; active = well fitted curve in the direction sought with a large enough effect; an effect the other way counts as inactive or inconclusive; note: potency is the fitted concentration of half-maximal effect; nearly all actives have a fitted effect of over 70% in size). In a few lines: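 Purified P. pyralis luciferase at 10 nM in 50 mM Tris Acetate (final), luminescence read within 5 minutes of enzyme addition to compounds. Activity normalised to PTC124 versus DMSO; concentration-response curves classed by r2, magnitude and activity.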

Assay [26] deals with Nuclear receptor ROR-gamma (Homo sapiens) (UniProt P51449). Kind of assay: qHTS assay for small molecule antagonists of the retinoid-related orphan receptor gamma (ROR-gamma) signaling pathway (AID 651802; active = well fitted curve in the direction sought with a large enough effect; an effect the other way counts as inactive or inconclusive;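 note: CHO cells with doxycycline-induced ROR-gamma expression; luciferase reporter luminescence driven by ROR response element; series mostly up to about 92 µM; % is set by controls: 0 for no effect and ±100 for the full control effect; nearly all actives have a fitted effect of over 60% in size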). The gist of the method: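 Luciferase read-out: ONE-Glo luminescence after 30 min at room temperature, following 16hr doxycycline induction at 37C, 5% CO2 of CHO cells with TET-inducible ROR and RORE-LUC reporter; decreased luminescence = reduced reporter activity.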
Nuclear receptor ROR-gamma (Homo sapiens), sequence (P51449 whole entry, looked up): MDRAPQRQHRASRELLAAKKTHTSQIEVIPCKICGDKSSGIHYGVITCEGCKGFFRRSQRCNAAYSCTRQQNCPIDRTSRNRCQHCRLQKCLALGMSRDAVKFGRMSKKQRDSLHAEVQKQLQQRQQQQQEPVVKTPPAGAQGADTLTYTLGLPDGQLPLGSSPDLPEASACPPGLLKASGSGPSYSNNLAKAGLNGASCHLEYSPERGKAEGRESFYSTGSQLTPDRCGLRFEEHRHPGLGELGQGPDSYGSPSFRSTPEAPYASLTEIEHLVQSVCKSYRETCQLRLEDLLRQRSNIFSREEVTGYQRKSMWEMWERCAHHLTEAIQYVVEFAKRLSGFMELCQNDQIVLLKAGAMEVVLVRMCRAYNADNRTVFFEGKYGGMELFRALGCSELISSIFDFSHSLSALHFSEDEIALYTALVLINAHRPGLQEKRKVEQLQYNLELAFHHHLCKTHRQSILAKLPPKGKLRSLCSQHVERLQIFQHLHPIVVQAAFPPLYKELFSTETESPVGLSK

Thyroid hormone receptor beta (Homo sapiens), sequence (P10828 whole entry, looked up): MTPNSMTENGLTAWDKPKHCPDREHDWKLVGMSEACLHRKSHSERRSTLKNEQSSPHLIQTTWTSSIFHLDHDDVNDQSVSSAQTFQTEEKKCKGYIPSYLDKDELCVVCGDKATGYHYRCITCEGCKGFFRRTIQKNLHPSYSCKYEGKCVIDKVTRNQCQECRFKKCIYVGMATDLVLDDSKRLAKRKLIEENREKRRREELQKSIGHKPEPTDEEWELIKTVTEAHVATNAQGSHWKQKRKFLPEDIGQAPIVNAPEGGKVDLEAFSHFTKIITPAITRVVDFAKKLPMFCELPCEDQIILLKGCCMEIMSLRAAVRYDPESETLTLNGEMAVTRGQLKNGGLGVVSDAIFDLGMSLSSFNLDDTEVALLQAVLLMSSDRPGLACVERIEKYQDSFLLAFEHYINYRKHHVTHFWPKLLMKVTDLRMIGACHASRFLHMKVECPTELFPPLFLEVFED
Retinoic acid receptor RXR-alpha (Homo sapiens), sequence (P19793 whole entry, looked up): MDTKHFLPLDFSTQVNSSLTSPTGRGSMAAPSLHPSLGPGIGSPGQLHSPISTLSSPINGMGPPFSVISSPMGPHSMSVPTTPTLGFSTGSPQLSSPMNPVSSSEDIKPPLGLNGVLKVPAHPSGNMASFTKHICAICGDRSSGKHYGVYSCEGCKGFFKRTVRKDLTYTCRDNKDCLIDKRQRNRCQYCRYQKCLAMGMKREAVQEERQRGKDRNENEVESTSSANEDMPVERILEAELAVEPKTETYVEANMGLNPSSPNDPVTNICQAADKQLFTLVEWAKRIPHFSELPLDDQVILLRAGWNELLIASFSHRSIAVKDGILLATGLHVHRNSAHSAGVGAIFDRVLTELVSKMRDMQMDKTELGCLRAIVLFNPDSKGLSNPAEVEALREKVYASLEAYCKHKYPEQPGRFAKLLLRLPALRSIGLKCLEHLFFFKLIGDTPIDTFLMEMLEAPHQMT
Peroxisome proliferator-activated receptor delta (Homo sapiens), sequence (Q03181 whole entry, looked up): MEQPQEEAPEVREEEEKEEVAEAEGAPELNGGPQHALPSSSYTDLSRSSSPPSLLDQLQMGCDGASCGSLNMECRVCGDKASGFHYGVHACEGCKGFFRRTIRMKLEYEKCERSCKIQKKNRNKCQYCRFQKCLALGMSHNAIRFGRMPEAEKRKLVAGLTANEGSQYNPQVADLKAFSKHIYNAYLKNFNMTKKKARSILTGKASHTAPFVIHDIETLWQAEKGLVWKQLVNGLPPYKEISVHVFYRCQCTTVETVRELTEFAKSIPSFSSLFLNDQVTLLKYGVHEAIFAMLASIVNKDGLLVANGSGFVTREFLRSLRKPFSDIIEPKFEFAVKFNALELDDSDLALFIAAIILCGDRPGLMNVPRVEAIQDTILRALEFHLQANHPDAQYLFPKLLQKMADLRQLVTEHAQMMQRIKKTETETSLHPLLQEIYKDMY
Vitamin D3 receptor (Homo sapiens), sequence (P11473 whole entry, looked up): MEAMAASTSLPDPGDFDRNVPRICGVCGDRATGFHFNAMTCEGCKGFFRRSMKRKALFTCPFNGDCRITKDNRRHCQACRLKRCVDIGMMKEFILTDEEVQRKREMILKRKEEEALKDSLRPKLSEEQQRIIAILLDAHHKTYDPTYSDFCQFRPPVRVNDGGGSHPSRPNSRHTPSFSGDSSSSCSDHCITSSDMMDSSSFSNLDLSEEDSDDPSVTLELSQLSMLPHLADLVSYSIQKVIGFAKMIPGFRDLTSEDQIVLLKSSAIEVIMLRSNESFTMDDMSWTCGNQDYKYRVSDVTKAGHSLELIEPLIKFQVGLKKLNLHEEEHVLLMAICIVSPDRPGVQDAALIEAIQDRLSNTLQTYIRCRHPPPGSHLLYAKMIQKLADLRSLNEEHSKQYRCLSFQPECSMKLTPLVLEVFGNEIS
Peroxisome proliferator-activated receptor gamma (Homo sapiens), sequence (P37231 whole entry, looked up): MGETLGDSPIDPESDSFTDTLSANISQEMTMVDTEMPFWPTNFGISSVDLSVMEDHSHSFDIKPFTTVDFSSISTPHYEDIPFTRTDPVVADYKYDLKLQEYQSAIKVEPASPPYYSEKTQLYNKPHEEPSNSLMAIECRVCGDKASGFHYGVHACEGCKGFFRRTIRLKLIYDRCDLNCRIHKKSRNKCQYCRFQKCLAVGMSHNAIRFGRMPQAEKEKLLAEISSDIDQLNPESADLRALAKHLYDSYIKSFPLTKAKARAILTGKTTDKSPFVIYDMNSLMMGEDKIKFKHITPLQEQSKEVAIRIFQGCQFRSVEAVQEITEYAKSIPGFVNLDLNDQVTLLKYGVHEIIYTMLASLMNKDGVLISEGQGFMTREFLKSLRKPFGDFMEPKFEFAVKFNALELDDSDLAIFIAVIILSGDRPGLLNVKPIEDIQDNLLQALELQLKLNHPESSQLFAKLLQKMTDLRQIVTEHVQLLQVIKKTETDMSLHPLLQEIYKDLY
Peroxisome proliferator-activated receptor alpha (Homo sapiens), sequence (Q07869 whole entry, looked up, the tested form may be a part): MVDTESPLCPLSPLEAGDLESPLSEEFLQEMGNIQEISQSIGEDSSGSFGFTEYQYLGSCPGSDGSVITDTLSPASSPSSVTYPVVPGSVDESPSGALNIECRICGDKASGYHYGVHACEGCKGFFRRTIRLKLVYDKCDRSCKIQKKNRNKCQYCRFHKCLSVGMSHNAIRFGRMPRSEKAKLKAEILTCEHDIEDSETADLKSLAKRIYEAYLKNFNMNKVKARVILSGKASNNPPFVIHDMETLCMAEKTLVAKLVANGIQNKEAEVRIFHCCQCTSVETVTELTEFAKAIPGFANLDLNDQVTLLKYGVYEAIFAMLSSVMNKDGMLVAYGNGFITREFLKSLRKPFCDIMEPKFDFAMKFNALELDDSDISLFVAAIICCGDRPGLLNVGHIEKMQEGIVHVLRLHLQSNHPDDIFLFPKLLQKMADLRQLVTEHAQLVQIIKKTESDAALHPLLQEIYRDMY
Voltage-gated inwardly rectifying potassium channel KCNH2 (Homo sapiens), sequence (Q12809 whole entry, looked up): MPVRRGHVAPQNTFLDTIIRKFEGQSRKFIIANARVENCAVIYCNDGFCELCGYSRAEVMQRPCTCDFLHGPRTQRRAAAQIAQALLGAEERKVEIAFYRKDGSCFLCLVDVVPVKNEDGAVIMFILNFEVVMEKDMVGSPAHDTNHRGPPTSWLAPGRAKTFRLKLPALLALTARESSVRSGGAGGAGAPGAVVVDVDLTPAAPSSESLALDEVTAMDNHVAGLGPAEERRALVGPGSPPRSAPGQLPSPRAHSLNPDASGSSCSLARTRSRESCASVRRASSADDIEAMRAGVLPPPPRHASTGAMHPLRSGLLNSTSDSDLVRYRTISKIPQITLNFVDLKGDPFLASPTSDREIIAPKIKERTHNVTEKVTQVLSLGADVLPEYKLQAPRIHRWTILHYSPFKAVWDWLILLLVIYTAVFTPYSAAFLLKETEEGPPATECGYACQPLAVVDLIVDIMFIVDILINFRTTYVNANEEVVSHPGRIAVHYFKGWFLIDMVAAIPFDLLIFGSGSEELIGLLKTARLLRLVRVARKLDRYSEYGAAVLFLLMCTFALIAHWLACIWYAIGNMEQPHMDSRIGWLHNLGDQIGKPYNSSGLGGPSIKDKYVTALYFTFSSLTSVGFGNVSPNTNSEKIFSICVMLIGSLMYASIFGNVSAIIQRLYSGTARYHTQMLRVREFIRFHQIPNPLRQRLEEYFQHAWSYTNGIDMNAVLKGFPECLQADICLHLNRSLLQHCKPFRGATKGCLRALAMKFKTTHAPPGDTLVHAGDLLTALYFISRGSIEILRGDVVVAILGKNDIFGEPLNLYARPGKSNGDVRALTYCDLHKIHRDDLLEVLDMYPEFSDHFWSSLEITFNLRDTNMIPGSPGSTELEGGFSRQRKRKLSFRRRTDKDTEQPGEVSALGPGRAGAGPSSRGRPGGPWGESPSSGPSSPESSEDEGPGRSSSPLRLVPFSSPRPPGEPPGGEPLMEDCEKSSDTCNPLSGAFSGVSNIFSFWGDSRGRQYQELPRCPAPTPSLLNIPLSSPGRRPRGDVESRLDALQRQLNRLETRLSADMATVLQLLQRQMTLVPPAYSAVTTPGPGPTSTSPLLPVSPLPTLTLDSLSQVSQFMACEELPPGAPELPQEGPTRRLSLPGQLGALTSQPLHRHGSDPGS
Luciferin 4-monooxygenase (Photinus pyralis), sequence (P08659 whole entry, looked up): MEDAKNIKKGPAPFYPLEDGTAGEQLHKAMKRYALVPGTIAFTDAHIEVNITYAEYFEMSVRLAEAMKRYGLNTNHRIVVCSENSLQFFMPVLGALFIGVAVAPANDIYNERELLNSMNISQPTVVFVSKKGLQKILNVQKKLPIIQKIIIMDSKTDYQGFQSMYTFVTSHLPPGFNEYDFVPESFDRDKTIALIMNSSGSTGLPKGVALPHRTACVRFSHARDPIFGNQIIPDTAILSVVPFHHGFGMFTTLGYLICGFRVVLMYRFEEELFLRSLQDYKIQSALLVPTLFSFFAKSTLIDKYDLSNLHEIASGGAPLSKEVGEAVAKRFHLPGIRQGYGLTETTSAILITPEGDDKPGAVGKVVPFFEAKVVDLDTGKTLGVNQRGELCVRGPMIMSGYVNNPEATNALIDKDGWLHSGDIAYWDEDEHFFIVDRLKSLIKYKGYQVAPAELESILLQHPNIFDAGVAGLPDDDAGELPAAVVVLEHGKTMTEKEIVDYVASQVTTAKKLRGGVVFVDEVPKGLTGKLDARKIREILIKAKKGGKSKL

For the compound `CC(C1CC1)C(O)(Cn1cncn1)c1ccc(Cl)cc1` (stereo not given), the compound was called inactive in assay [1], in assay [5] and in assay [20]. Further, the max response in assay [2] was 49.1%; in [6], 4.53%; in assay [9] it was -3.3%; in assay [10], -4.42% (inactive); in assay [15] it was -1.34% (inactive); in assay [17], -0.0614% (inactive). Also, the max response in assay [18] was -14% (inactive). Also, the Potency entry in [3], in assay [4], in assay [7], in [8], in assay [16] and in assay [19] was “inactive” in each case. The activity change % (negative = inhibition) in assay [11] is -18.1% (inactive). In addition, the activation in assay [12] is -2.39% (inactive); in [13], -1.89% (inactive); in assay [14] it was 1.13% (inactive).
On to `CCCCCCCCCCCCCC(=O)OC`, for which, in assay [1], the outcome was inactive.
Regarding `Nc1c(N=Nc2ccc(S(=O)(=O)CCOS(=O)(=O)O)cc2)c(S(=O)(=O)O)cc2cc(S(=O)(=O)O)c(N=Nc3ccc(S(=O)(=O)CCOS(=O)(=O)O)cc3)c(O)c12`, the outcome in [1] was inactive.
With `CC(C)[C@H](C(=O)O[C@H](C#N)c1cccc(Oc2ccccc2)c1)c1ccc(Cl)cc1`, the call in assay [1] was inactive. Further, the max response in assay [2] was 2%; in [6] it was -3.66%; in [15], 0.0129% (inactive); in assay [17] it was 6.41% (inactive); in assay [18], -17.9% (inactive). Also, the Potency result in [3], in assay [21], in [22], in assay [7], in assay [8] and in [16] was “inactive” each time. Besides, in assay [19], the Potency entry is “inactive”. Also, the activity change % (negative = inhibition) in assay [11] is -0.522% (inactive). In addition, in [23], the Potency is 61.1 µM (active). Further, the activation is -0.0449% (inactive) in assay [12] and 0.849% (inactive) in [14].
On to `Cc1cccc2cccnc12`, for which, in assay [1], the outcome was inactive.
With `[O-][N+](=Nc1ccccc1)c1ccccc1`, the compound was called inactive in assay [1]. Also, the Potency entry in [24] and in assay [26] was “inactive” in each case. Also, the Potency in [25] is 12.8 µM (active); in assay [23] it was 37.6 µM (active).
With `COC(=O)C(C)Oc1ccc(Oc2ncc(C(F)(F)F)cc2Cl)cc1` (stereo not given), the result in assay [1] was inactive.
For the compound `NCCN`, the outcome in assay [1] was inactive. In assay [24], the Potency entry was “inactive”.
For the compound `CCCCCCC(O)CCCCCCCCCCC(=O)OC` (stereo not given), the compound was classed as inactive in assay [1].
For the compound `CCOC(=O)OCC`, in [1], the result was inactive.
